This note sets out measurements from PubChem BioAssay (NCI).

The panel holds about 83,000 compounds, 20% with a hit somewhere; the sample as a whole holds those more often.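 Each cell line was grown in a 96-well plate and treated with one concentration of compound for 48 hours. Values below 10 were considered active.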 The source made the active and inactive calls.

For this assay, the system named is HL-60(TB) leukemia. Description: NCI-60 one-dose screen, 48 h (100 = growth as untreated, 0 = no growth, -100 = all killed). As to conditions: 10 µM unless noted.
`CCCCn1c(-c2ccc(C(=O)O/N=C(\N)c3ccc4ccccc4c3)cc2)nc(-c2ccccc2)c1-c1ccccc1`: the growth was 23.8% (inactive).
Next, `O=C(/C=C/c1ccc(B(O)O)cc1)/C=C/c1ccc(B(O)O)cc1`: 21.7% (inactive).
As for `O=C(O)C(Cc1ccccc1)N1C(=O)/C(=C/C(Cl)=C/c2ccc([N+](=O)[O-])cc2)SC1=S` (stereo unspecified), the growth was -8.33% (active).
Next, `CC1(C)[C@@H](O)CC[C@]2(C)[C@H]3CC[C@@H]4[C@H]5[C@H](C(=O)/C=C/c6ccc(C(F)(F)F)cc6)CC[C@]5(CO)CC[C@@]4(C)[C@]3(C)CC[C@@H]12`: 28.1% (inactive).
With `Clc1ccc(N2N=C(c3cccc(Nc4ccncc4)c3)CC2c2ccc(Br)cc2)cc1` (stereo unspecified), the growth is 0.656% (active).
Next, `CCOC(=O)C1=C(C)NC(=O)NC1c1ccc(OCC(=O)N/N=C/c2ccc(Cl)cc2)cc1` (stereo unspecified): 98.3% (inactive); `CC(=O)Nc1ccc2c(c1)C(N1CC3CCC(CC3)C1)c1ccccc1-2` (stereo unspecified): 52.3% (inactive).
Next, `COC(=O)[C@@H](Cc1c[nH]c2ccccc12)NC(=O)/C=C/c1ccccc1`: 0.51% (active).
Next, `Cn1ncc2ccc(-c3nc(-c4ccccc4)[nH]c3-c3n[nH]c(=O)n3C3CC3)cc21`: 84.7% (inactive); `CCc1ccc(C(c2ccc(CC)cc2)C(Cl)(Cl)CCl)cc1`: 77.2% (inactive); `COc1ccccc1NC(=O)c1cc2cc(Br)ccc2cc1O`: -33.7% (active).
On to `COc1ccc(C2CC(c3cc(OC)c(OC)c(OC)c3)=NN2)cc1` (stereo unspecified), for which the growth was 60.1% (inactive).
Next, `O=c1ccn(C2OC(F)(CO)C(O)C2F)c(=O)[nH]1` (stereo unspecified): 114% (inactive); `Cn1c(=O)c2c(nc(Nc3cc(=O)[nH]c(=O)[nH]3)n2Cc2ccccc2)n(C)c1=O`: 90.6% (inactive).
Next, `Cc1nn(-c2ccccc2)c(N)c1N=C1NC(=O)/C(=C/c2ccc(Br)cc2)S1`: 77.9% (inactive); `O=C(OCc1ccc2c(Cl)cc(Cl)c(O)c2n1)c1cc2ccccc2[nH]1`: -36.1% (active).
Next, `Cc1ccc(C)c(/C=C2\CN(C(=O)OC(C)(C)C)C/C(=C\c3cc(C)ccc3C)C2=O)c1`: 10.7% (inactive).
As to `COc1cc(OC)cc(-c2ccc(-c3ccc(C(=N)N)cn3)s2)c1`, the growth is -25.4% (active).
Next, `COc1cc2c(cc1OCCCCCCN1CCN(CC(=O)Nc3ccc(Cl)cc3C(=O)c3ccccc3Cl)CC1)N=CC1CCCN1C2=O` (stereo unspecified): -85.8% (active); `Cc1cccc(N=Cc2ccccc2O)c1C`: 87.9% (inactive).
On to `CCN(C)S(=O)(=O)Nc1cccc(Nc2ncnc3cc(NC(=O)CCl)ccc23)c1Cl`, for which the growth was 4.38% (active).
Next, `O=C(NC1CCCCC1)OCc1c(COC(=O)NC2CCCCC2)c(-c2ccc(Cl)c(Cl)c2)n2c1CCC2`: -35.6% (active); `O=C1/C(=C/c2ccc(OCc3ccccc3)cc2)Oc2cc(OCCN3CCCCC3)ccc21`: 80.9% (inactive); `COC(=O)CCc1c(/C=C2\N=C(c3ccc[nH]3)C=C2OC)[nH]c(C)c1C(=O)OCc1ccccc1`: -14.3% (active).
Regarding `CSc1nc2ccc(C)cc2cc1/C=C1/C=C(c2ccccc2)NC1=O`, the growth was 87.4% (inactive).
Next, `COc1ccc([C@H]2c3[nH]c4ccccc4c3C[C@H]3C(=O)N(CCCCCCC(=O)NO)CC(=O)N23)cc1`: 5.31% (active); `c1cc2ccc3cc2cc1CNCCOCCNCc1ccc2ccc(cc2c1)CNCCOCCNC3`: 15.9% (inactive); `N#Cc1nn(-c2cc(=O)[nH]c3ccc(Br)cc23)c(N)c1C#N`: -11.2% (active).
Next, `N#Cc1c(-c2ccccc2)nc2c(c(-c3ccc(Cl)cc3)nn2-c2ccccc2)c1-c1ccc([N+](=O)[O-])cc1`: 103% (inactive).
On to `Cc1cc(C)c2c(NC(=O)Nc3ccc(Cl)c(Cl)c3)n[nH]c2n1`, for which the growth was 96.9% (inactive).
Next, `Nc1ccc(C2=NN(C(=O)c3cc(-c4ccc(Cl)cc4)nc4ccccc34)C(c3ccccc3)C2)cc1` (stereo unspecified): -6.07% (active); `Cc1ccc(NCCNCC(C)(C)O)c2c(=O)c3ccc(Cl)cc3sc12`: -48.3% (active); `CC(C)(C)c1cc(O)c(C(C)(C)C)cc1O`: 35.1% (inactive).
Next, `Clc1ccccc1-c1nc(Nc2nc3ccccc3s2)nc(C(Cl)(Cl)Cl)n1`: 32.9% (inactive); `C=C1C(=O)O[C@H]2[C@H]1CC/C(COC(=O)c1cccc3ccccc13)=C\CC[C@@]1(C)O[C@@H]21`: -47.2% (active); `COc1cc(/C=C2\COc3ccc(O)cc3C2=O)cc(OC)c1`: 18.4% (inactive).
